This passage reports outcome and AC50 results from PubChem BioAssay (EPA / NIEHS).

Read-out in experiment [1]: TIMP metallopeptidase inhibitor 1 (TIMP1), TIMP1 (gene 7076)
Kind of experiment: BSK_hDFCGF_TIMP1: BioMAP Diversity Plus: hDFCGF Assay for TIMP metallopeptidase inhibitor 1 (TIMP1) Biomarker Activity (AID 2283062). The following applies: primary human foreskin fibroblasts; actives raise or lower the signal. The gist of the method:
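Primary human foreskin fibroblasts in the hDFCGF system were dosed with compound for 24 h, then TIMP-1 was measured by ELISA. Activity was fitted bidirectionally relative to DMSO control; parallel SRB staining assessed cytotoxicity.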

Read-out in experiment [2]: Monokine induced gamma interferon (MIG), CXCL9 (gene 4283)
The experiment in a line: BSK_hDFCGF_MIG: BioMAP Diversity Plus: hDFCGF Assay for Monokine induced gamma interferon (MIG) Biomarker Activity (AID 2283063). The following applies: primary human foreskin fibroblasts; actives raise or lower the signal. The gist of the method:
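ELISA read-out of MIG from primary human dermal fibroblasts 24 h post-dosing. Gain or loss of signal fitted bidirectionally, DMSO as baseline.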

Read-out in experiment [3]: Matrix Metallopeptidase 1 (MMP1), MMP1 (gene 4312)
The experiment in a line: BSK_hDFCGF_MMP1: BioMAP Diversity Plus: hDFCGF Assay for Matrix Metallopeptidase 1 (MMP1) Biomarker Activity (AID 2283064). The following applies: primary human foreskin fibroblasts; actives raise or lower the signal. The gist of the method:
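hDFCGF primary fibroblasts (human foreskin); chemical added; 24 h; MMP1 by ELISA; bidirectional fit vs DMSO.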

Read-out in experiment [4]: Vascular cell adhesion molecule 1 (VCAM1), VCAM1 (gene 7412)
The experiment in a line: BSK_hDFCGF_VCAM1: BioMAP Diversity Plus: hDFCGF Assay for Vascular cell adhesion molecule 1 (VCAM1) Biomarker Activity (AID 2283065).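 On AC50: VCAM-1 protein level quantified by ELISA after 24 h chemical exposure.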 The following applies: primary human foreskin fibroblasts; actives raise or lower the signal. A digest of the protocol:
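Primary human foreskin fibroblasts (hDFCGF system) were dosed with chemical and VCAM-1 was measured by ELISA 24 h later. Bidirectional curve fitting used DMSO as negative control and activity baseline.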

Read-out in experiment [5]: Plasminogen activator inhibitor-1 (PAI1), SERPINE1 (gene 5054)
The experiment in a line: BSK_hDFCGF_PAI1: BioMAP Diversity Plus: hDFCGF Assay for Plasminogen activator inhibitor-1 (PAI1) Biomarker Activity (AID 2283066). The following applies: primary human foreskin fibroblasts; actives raise or lower the signal. The gist of the method: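 PAI-1 levels, determined by ELISA, served as the endpoint in human foreskin fibroblast cultures exposed to compound for 24 h, with DMSO as baseline.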

Read-out in experiment [6]: Intercellular Adhesion Molecule 1 (ICAM1), ICAM1 (gene 3383)
Kind of experiment: BSK_KF3CT_ICAM1: BioMAP Diversity Plus: KF3CT Assay for Intercellular Adhesion Molecule 1 (ICAM1) Biomarker Activity (AID 2283067). The following applies: primary human keratinocytes with fibroblasts; actives raise or lower the signal. A digest of the protocol: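 Human keratinocyte plus foreskin fibroblast primary co-culture was exposed to chemical for 24 h. ICAM-1 was then quantified by ELISA, and the data were fit bidirectionally against DMSO as the negative control and baseline.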

Read-out in experiment [7]: Interferon-gamma inducible Protein 10 (IP10), CXCL10 (gene 3627)
Kind of experiment: BSK_KF3CT_IP10: BioMAP Diversity Plus: KF3CT Assay for Interferon-gamma inducible Protein 10 (IP10) Biomarker Activity (AID 2283068). The following applies: primary human keratinocytes with fibroblasts; actives raise or lower the signal. The gist of the method:
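ELISA read-out of IP-10 after 24 h chemical dosing of human skin primary co-culture (keratinocytes, foreskin fibroblasts). Gain or loss of signal relative to DMSO, bidirectional curve fit.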

A short description of experiment [8]: BSK_KF3CT_SRB: Viability Assessment in the BioMAP Diversity Plus: KF3CT Assay (AID 2283069).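 Further: total protein by sulforhodamine B staining as a cytotoxicity measure; read 24 h after compound addition; fitted for both signal gain and loss against DMSO baseline.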 The following applies: primary human keratinocytes with fibroblasts. The gist of the method: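 Keratinocytes co-cultured with foreskin fibroblasts (human primary); chemical added, 24 h; fix 10% TCA, stain 0.1% SRB, A560. Bidirectional fit vs DMSO.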
Read-out in experiment [9]: Interleukin-1 alpha (IL1a), IL1A (gene 3552)
Kind of experiment: BSK_KF3CT_IL1a: BioMAP Diversity Plus: KF3CT Assay for Interleukin-1 alpha (IL1a) Biomarker Activity (AID 2283070). The following applies: primary human keratinocytes with fibroblasts; actives raise or lower the signal. The gist of the method: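 Chemicals were dosed onto co-cultured human keratinocytes and foreskin fibroblasts, IL-1a was quantified by ELISA at 24 h, and activity was fitted in both directions relative to DMSO controls.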

Read-out in experiment [10]: TIMP metallopeptidase inhibitor 2 (TIMP2), TIMP2 (gene 7077)
The experiment in a line: BSK_KF3CT_TIMP2: BioMAP Diversity Plus: KF3CT Assay for TIMP metallopeptidase inhibitor 2 (TIMP2) Biomarker Activity (AID 2283071). The following applies: primary human keratinocytes with fibroblasts; actives raise or lower the signal. The gist of the method:
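Keratinocyte–fibroblast co-culture, 24 h exposure; TIMP-2 ELISA, DMSO-normalised bidirectional fit. Parallel SRB (0.1%, TCA-fixed, 560 nm) total-protein staining gauges cytotoxicity.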

Read-out in experiment [11]: Transforming growth factor beta 1 (TGFb1), TGFB1 (gene 7040)
Kind of experiment: BSK_KF3CT_TGFb1: BioMAP Diversity Plus: KF3CT Assay for Transforming growth factor beta 1 (TGFb1) Biomarker Activity (AID 2283072). The following applies: primary human keratinocytes with fibroblasts; actives raise or lower the signal. A digest of the protocol:
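Signal changes in either direction, relative to DMSO, define activity here. TGF-b1 is read by ELISA from a human keratinocyte-fibroblast co-culture 24 h post-dose.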

Read-out in experiment [12]: C-C motif chemokine 2 (Homo sapiens) (UniProt P13500)
Kind of experiment: BSK_KF3CT_MCP1: BioMAP Diversity Plus: KF3CT Assay for Monocyte Chemoattractant Protein 1 (MCP1/CCL2) Biomarker Activity (AID 2283073). The following applies: primary human keratinocytes with fibroblasts; actives raise or lower the signal. A digest of the protocol:
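Human keratinocyte plus foreskin fibroblast primary co-culture exposed to chemical for 24 h. MCP-1 levels measured by ELISA. Bidirectional curve fitting relative to DMSO negative control as baseline.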

Read-out in experiment [13]: Matrix Metallopeptidase 9 (MMP9), MMP9 (gene 4318)
The experiment in a line: BSK_KF3CT_MMP9: BioMAP Diversity Plus: KF3CT Assay for Matrix Metallopeptidase 9 (MMP9) Biomarker Activity (AID 2283074).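 On AC50: MMP9 protein level quantified by ELISA in the co-culture.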 The following applies: primary human keratinocytes with fibroblasts; actives raise or lower the signal. A digest of the protocol:
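Human keratinocyte/foreskin fibroblast co-culture; compound added; 24 h; MMP-9 by ELISA; bidirectional fit vs DMSO baseline.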

Read-out in experiment [14]: urokinase plasminogen activator (uPA), PLAU (gene 5328)
Kind of experiment: BSK_KF3CT_uPA: BioMAP Diversity Plus: KF3CT Assay for urokinase plasminogen activator (uPA) Biomarker Activity (AID 2283075). The following applies: primary human keratinocytes with fibroblasts; actives raise or lower the signal. The gist of the method: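 ELISA readout of uPA, analyzed for signal gain or loss relative to DMSO, from a human primary keratinocyte–foreskin fibroblast co-culture measured 24 h after chemical treatment.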

Read-out in a further experiment: CD40, CD40 (gene 958)
The experiment in a line: BSK_LPS_CD40: BioMAP Diversity Plus: LPS Assay for CD40 Biomarker Activity (AID 2283076). The following applies: primary human HUVEC with PBMC; actives raise or lower the signal. A digest of the protocol:
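Primary human umbilical vein endothelial cells co-cultured with peripheral blood mononuclear cells, LPS-stimulated, were dosed with chemical and read 24 h later. CD40 levels were measured by ELISA and fitted bidirectionally against DMSO as negative control and baseline.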

Read-out in experiment [15]: E-selectin (Homo sapiens) (UniProt P16581)
Kind of experiment: BSK_LPS_Eselectin: BioMAP Diversity Plus: LPS Assay for Eselectin Biomarker Activity (AID 2283077). The following applies: primary human HUVEC with PBMC; actives raise or lower the signal. A digest of the protocol:
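Human umbilical vein endothelial cells co-cultured with peripheral blood mononuclear cells under LPS stimulation; E-selectin measured by ELISA 24 h after chemical dosing. Activity fitted bidirectionally against DMSO as negative control and baseline.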

Read-out in experiment [16]: Interleukin-8 (IL8), CXCL8 (gene 3576)
Kind of experiment: BSK_LPS_IL8: BioMAP Diversity Plus: LPS Assay for Interleukin-8 (IL8) Biomarker Activity (AID 2283078). The following applies: primary human HUVEC with PBMC; actives raise or lower the signal. The gist of the method:
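Human umbilical vein endothelial cells co-cultured with PBMC were stimulated with LPS; IL-8 levels were measured by ELISA 24 h after chemical dosing. Activity was fitted bidirectionally against DMSO as negative control and baseline.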

Experiment [17] can be described thus: BSK_LPS_SRB: Viability Assessment in the BioMAP Diversity Plus: LPS Assay (AID 2283079).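 Further: total protein by sulforhodamine B absorbance as a cytotoxicity measure; measured one day after compound addition; fitted in both directions against DMSO so loss or gain of signal counts.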 The following applies: primary human HUVEC with PBMC. The gist of the method:
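Human umbilical vein endothelial cells co-cultured with PBMC (LPS system) were dosed for 24 h. Total protein was stained with 0.1% sulforhodamine B after 10% TCA fixation, read at 560 nm, and fitted bidirectionally against DMSO baseline.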

Read-out in experiment [18]: Interleukin-1 alpha (IL1a), IL1A (gene 3552)
The experiment in a line: BSK_LPS_IL1a: BioMAP Diversity Plus: LPS Assay for Interleukin-1 alpha (IL1a) Biomarker Activity (AID 2283080). The following applies: primary human HUVEC with PBMC; actives raise or lower the signal. A digest of the protocol: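 Human umbilical vein endothelial cells co-cultured with peripheral blood mononuclear cells were LPS-stimulated and exposed to test chemicals for 24 h. IL-1 alpha was quantified by ELISA, with bidirectional curve fitting against DMSO as the negative control and baseline.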

Read-out in experiment [19]: Monocyte Chemoattractant Protein-1 (MCP1), CCL2 (gene 6347)
The experiment in a line: BSK_LPS_MCP1: BioMAP Diversity Plus: LPS Assay for Monocyte Chemoattractant Protein-1 (MCP1) Biomarker Activity (AID 2283081).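 On AC50: co-culture stimulated with LPS; secreted MCP-1 protein quantified by ELISA in culture supernatant.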 The following applies: primary human HUVEC with PBMC; actives raise or lower the signal. The gist of the method:
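HUVEC plus PBMC co-culture (human primary cells, LPS system) exposed to test chemical for 24 h; MCP-1 measured by ELISA. Bidirectional curve fitting against DMSO baseline; parallel SRB total-protein staining flags overt cytotoxicity.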

Calls of active or inactive are those of the source. How the source made its calls: active means hit-call score of the fitted dose curve at least 0.9, where 1 is the maximum; inactive means score below 0.9.

E-selectin (Homo sapiens), sequence (P16581 whole entry, looked up): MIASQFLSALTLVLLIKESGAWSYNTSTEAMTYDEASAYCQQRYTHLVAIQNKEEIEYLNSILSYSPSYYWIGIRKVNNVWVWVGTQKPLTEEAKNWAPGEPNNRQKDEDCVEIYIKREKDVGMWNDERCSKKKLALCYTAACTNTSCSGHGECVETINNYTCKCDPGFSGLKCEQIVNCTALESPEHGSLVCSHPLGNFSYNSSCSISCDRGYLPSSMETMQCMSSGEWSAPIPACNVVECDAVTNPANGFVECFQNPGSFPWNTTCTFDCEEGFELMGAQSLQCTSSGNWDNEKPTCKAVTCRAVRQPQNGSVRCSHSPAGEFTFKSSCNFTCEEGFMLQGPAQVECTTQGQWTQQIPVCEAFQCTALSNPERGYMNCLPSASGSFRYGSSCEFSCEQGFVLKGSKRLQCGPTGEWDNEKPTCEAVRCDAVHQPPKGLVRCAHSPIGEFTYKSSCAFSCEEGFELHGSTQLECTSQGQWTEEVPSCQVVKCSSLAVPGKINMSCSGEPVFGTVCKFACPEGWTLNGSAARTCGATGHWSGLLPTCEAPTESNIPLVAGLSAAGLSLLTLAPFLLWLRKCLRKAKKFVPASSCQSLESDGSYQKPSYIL

Turning to `Cc1ccc(C(C)C)cc1`, the outcome in [1], in experiment [2], in experiment [3], in experiment [4], in experiment [5] and in experiment [6] was inactive. For the same compound, the outcome in [7], in experiment [8], in experiment [9], in [10], in experiment [11] and in experiment [12] was inactive. The outcome was “inactive” in experiment [13]; “inactive” in experiment [14]; “inactive” with CD40, CD40 (gene 958); “inactive” in experiment [15]; “inactive” in [16]; “inactive” in experiment [17]. The result in experiment [18] and in [19] was inactive.

The AC50 is the concentration at which the activity in the assay is half-maximal. Consider `CN(C)c1ccc(C(=C2C=CC(=[N+](C)C)C=C2)c2ccc(N(C)C)cc2)cc1`, for which the AC50 in experiment [1] is 1.95 µM (active); in experiment [2] it was 5.26 µM (active); in [3] it was 5.45 µM (active); in experiment [4], 3.25 µM (active); in experiment [5], 1.54 µM (active); in [6], 10.8 µM (active). Moreover, the AC50 was 8.28 µM (active) in [7]; 5.24 µM (active) in experiment [8]; 2.54 µM (active) in [9]; 1.29 µM (active) in experiment [10]; 0.595 µM (active) in experiment [11]; 3.97 µM (active) in [12]. Further, the AC50 is 1.33 µM (active) in [13]; 2.85 µM (active) in [14]; 0.438 µM (active) with CD40, CD40 (gene 958); 0.355 µM (active) in [15]; 1.26 µM (active) in [16]; 7.67 µM (active) in experiment [17]. Besides, the AC50 in experiment [18] was 0.147 µM (active); in experiment [19], 0.269 µM (active).

As for `CC(C)(c1cc(Br)c(O)c(Br)c1)c1cc(Br)c(O)c(Br)c1`, the AC50 is 6.42 µM (active) in [1]; 7.65 µM (active) in experiment [2]; 6.31 µM (active) in experiment [3]; 5.94 µM (active) in [4]; 5.46 µM (active) in experiment [5]; 4.85 µM (active) in experiment [6]. For the same compound, the AC50 in [7] is 2.53 µM (active); in experiment [8], 5.11 µM (active); in experiment [9], 5.97 µM (active); in experiment [10] it was 4.6 µM (active); in experiment [11], 1.69 µM (active); in [12], 4.16 µM (active). Besides, the AC50 in experiment [13] was 3.69 µM (active); in experiment [14], 3.65 µM (active); with CD40, CD40 (gene 958), 24.1 µM (active); in experiment [15], 28.7 µM (active); in experiment [16], 30.3 µM (active); in experiment [17], 29.8 µM (active). In addition, the AC50 in experiment [19] is 29.1 µM (active).
